# Laboratory results as given in PubChem BioAssay (Tox21).
# Values without a mark were called inactive. Inconclusive results are not listed. Where a call stands in place of a potency, no number is given. Activity calls are given as the source filed them. Calls follow the shape of the dose curve; as a rule, active = well fitted curve in the direction sought with a large enough effect in the repeat runs; inconclusive = weak or mixed curves; inactive = no such curve, though single readings can be large; an effect the other way counts as inactive or inconclusive.
# Experiments:
# [1] = qHTS RealTime-Glo MT Cell Viability Assay in HEK293 cells - 16 hour (AID 1224872); also: nearly all actives have a fitted effect of over 50% in size; also: potency is read from the fitted curve at half-maximal effect
# In short: (§1)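 Luminescence generated by NanoLuc from substrate produced by living HEK293 cells served as the viability signal. Each value reflects the reading at its stated time point during continuous 40 h compound exposure at 37 C.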
# [2] = qHTS RealTime-Glo MT Cell Viability Assay in HepG2 cells - 8 hour (AID 1224873); also: nearly all actives have a fitted effect of over 55% in size
# In short: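 Real-time viability: cells seeded at 600 per well together with NanoLuc and cell-permeant prosubstrate, compounds added after 5 h incubation. Luminescence tracked at 0, 8, 16, 24, 32 and 40 h of exposure.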
# [3] = qHTS RealTime-Glo MT Cell Viability Assay in HEK293 cells - 40 hour (AID 1224874); conditions: RealTime-Glo luminescence; max response: active compounds read low; also: nearly all actives have a fitted effect of over 50% in size; also: potency is read from the fitted curve at half-maximal effect
# In short: (§2)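 600 HEK293 cells per well, dispensed already mixed with RealTime-Glo MT reagents. Compound dosing came 5 h later. The same wells were read for luminescence at 0, 8, 16, 24, 32 and 40 h of exposure at 37 C.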
# [4] = A CellTox Green Cytotoxicity Assay to monitor cytotoxicity in HEK293 cells - 24 hour (AID 1224875); also: nearly all actives have a fitted effect of over 45% in size; also: potency is read from the fitted curve at half-maximal effect
# In short: (§3)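 Dead-cell fluorescence measured kinetically: asymmetric cyanine dye, HEK293, 600 cells/well, 5 h settle, 23 nL cpd/DMSO, 37 C, reads 0–40 h every 8 h.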
# [5] = A CellTox Green Cytotoxicity Assay to monitor cytotoxicity in HepG2 cells - 16 hour (AID 1224876); also: nearly all actives have a fitted effect of over 45% in size
# In short: (§4)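 First, HepG2 cells (600/well) mixed with reagent were plated; second, after 5 h at 37 C they received compounds via pintool; third, fluorescence was measured at 0 h through 40 h at 8 h intervals.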
# [6] = qHTS RealTime-Glo MT Cell Viability Assay in HepG2 cells - 32 hour (AID 1224877); also: nearly all actives have a fitted effect of over 55% in size
# In short: (§5)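 Tox21 10K library screened in qHTS format on HepG2 cells carrying RealTime-Glo reagents. Compounds were added after a 5 h preincubation, and the luminescent signal from continuous culture was measured repeatedly during 40 h treatment.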
# [7] = A CellTox Green Cytotoxicity Assay to monitor cytotoxicity in HepG2 cells - 24 hour (AID 1224878); also: nearly all actives have a fitted effect of over 45% in size
# In short: as §4
# [8] = qHTS RealTime-Glo MT Cell Viability Assay in HEK293 cells - 0 hour (AID 1224880); also: top concentration of the series differs between compounds; nearly all actives have a fitted effect of over 45% in size
# In short: as §2
# [9] = A CellTox Green Cytotoxicity Assay to monitor cytotoxicity in HEK293 cells - 32 hour (AID 1224881); also: nearly all actives have a fitted effect of over 40% in size; also: potency is read from the fitted curve at half-maximal effect
# In short: as §3
# [10] = A CellTox Green Cytotoxicity Assay to monitor cytotoxicity in HepG2 cells - 0 hour (AID 1224882); also: nearly all actives have a fitted effect of over 35% in size
# In short: as §4
# [11] = qHTS RealTime-Glo MT Cell Viability Assay in HepG2 cells - 16 hour (AID 1224885); also: nearly all actives have a fitted effect of over 50% in size
# In short: as §5
# [12] = qHTS RealTime-Glo MT Cell Viability Assay in HEK293 cells - 24 hour (AID 1224886); also: nearly all actives have a fitted effect of over 50% in size; also: potency is read from the fitted curve at half-maximal effect
# In short: as §1
# [13] = qHTS RealTime-Glo MT Cell Viability Assay in HEK293 cells - 8 hour (AID 1224887); also: nearly all actives have a fitted effect of over 50% in size; also: potency is read from the fitted curve at half-maximal effect
# In short: as §2
# [14] = A CellTox Green Cytotoxicity Assay to monitor cytotoxicity in HEK293 cells - 16 hour (AID 1224888); also: nearly all actives have a fitted effect of over 35% in size
# In short: as §3
# [15] = qHTS RealTime-Glo MT Cell Viability Assay in HepG2 cells - 0 hour (AID 1224889); also: nearly all actives have a fitted effect of over 50% in size
# In short: as §5
# [16] = A CellTox Green Cytotoxicity Assay to monitor cytotoxicity in HepG2 cells - 40 hour (AID 1224879); also: nearly all actives have a fitted effect of over 40% in size; also: potency is read from the fitted curve at half-maximal effect
# In short: as §4
# [17] = A CellTox Green Cytotoxicity Assay to monitor cytotoxicity in HepG2 cells - 32 hour (AID 1224883); also: nearly all actives have a fitted effect of over 50% in size; also: potency is read from the fitted curve at half-maximal effect
# In short: as §4
# [18] = A CellTox Green Cytotoxicity Assay to monitor cytotoxicity in HepG2 cells - 8 hour (AID 1224890); also: nearly all actives have a fitted effect of over 45% in size
# In short: as §4
# [19] = A CellTox Green Cytotoxicity Assay to monitor cytotoxicity in HEK293 cells - 8 hour (AID 1224884); also: nearly all actives have a fitted effect of over 35% in size; also: potency is read from the fitted curve at half-maximal effect
# In short: as §3
# [20] = A CellTox Green Cytotoxicity Assay to monitor cytotoxicity in HEK293 cells - 40 hour (AID 1224871); also: nearly all actives have a fitted effect of over 45% in size; also: potency is read from the fitted curve at half-maximal effect
# In short: as §3
compound,measurement,setting,value
COCC(C)N(C(=O)CCl)c1c(C)csc1C (configuration not stated),Potency,[1],inactive
same,Potency,[2],inactive
same,max response,[3],17.2%
same,Potency,[4],inactive
same,Potency,[5],inactive
same,Potency,[6],inactive
same,Potency,[7],inactive
same,Potency,[8],inactive
same,Potency,[9],inactive
same,Potency,[10],inactive
same,Potency,[11],inactive
same,Potency,[12],inactive
same,Potency,[13],inactive
same,Potency,[14],inactive
same,Potency,[15],inactive
CCCCN=C=O,Potency,[1],inactive
same,Potency,[2],inactive
same,max response,[3],2.49%
same,Potency,[4],inactive
same,Potency,[5],inactive
same,Potency,[6],inactive
same,Potency,[7],inactive
same,Potency,[16],inactive
same,Potency,[8],inactive
same,Potency,[9],inactive
same,Potency,[10],inactive
same,Potency,[17],inactive
same,Potency,[11],inactive
same,Potency,[12],inactive
same,Potency,[13],inactive
same,Potency,[14],inactive
same,Potency,[18],inactive
Cc1ccccc1CCl,Potency,[1],inactive
same,Potency,[2],inactive
same,max response,[3],-6.69%
same,Potency,[4],inactive
same,Potency,[5],inactive
same,Potency,[6],inactive
same,Potency,[7],inactive
same,Potency,[16],inactive
same,Potency,[8],inactive
same,Potency,[9],inactive
same,Potency,[10],inactive
same,Potency,[17],inactive
same,Potency,[19],inactive
same,Potency,[11],inactive
same,Potency,[12],inactive
same,Potency,[13],inactive
same,Potency,[14],inactive
same,Potency,[15],inactive
same,Potency,[18],inactive
O=[N+]([O-])c1ccccc1CCl,Potency,[1],inactive
same,Potency,[2],inactive
same,max response,[3],8.2%
same,Potency,[4],inactive
same,Potency,[5],inactive
same,Potency,[6],inactive
same,Potency,[7],inactive
same,Potency,[16],inactive
same,Potency,[8],inactive
same,Potency,[9],inactive
same,Potency,[10],inactive
same,Potency,[17],inactive
same,Potency,[19],inactive
same,Potency,[11],inactive
same,Potency,[12],inactive
same,Potency,[13],inactive
same,Potency,[14],inactive
same,Potency,[15],inactive
O=C1C(Cl)C(CCl)CN1c1cccc(C(F)(F)F)c1 (configuration not stated),Potency,[1],24.5 µM (active)
same,Potency,[2],inactive
same,Potency,[3],24.5 µM (active)
same,Potency,[4],inactive
same,Potency,[5],inactive
same,Potency,[6],inactive
same,Potency,[7],inactive
same,Potency,[16],inactive
same,Potency,[8],inactive
same,Potency,[9],inactive
same,Potency,[10],inactive
same,Potency,[17],inactive
same,Potency,[19],inactive
same,Potency,[11],inactive
same,Potency,[12],24.5 µM (active)
same,Potency,[13],24.5 µM (active)
same,Potency,[14],inactive
same,Potency,[15],inactive
CCCCNP(N)(N)=S,Potency,[1],inactive
same,Potency,[2],inactive
same,max response,[3],0.198%
same,Potency,[4],inactive
same,Potency,[5],inactive
same,Potency,[6],inactive
same,Potency,[7],inactive
same,Potency,[16],inactive
same,Potency,[8],inactive
same,Potency,[9],inactive
same,Potency,[10],inactive
same,Potency,[17],inactive
same,Potency,[19],inactive
same,Potency,[11],inactive
same,Potency,[12],inactive
same,Potency,[13],inactive
same,Potency,[14],inactive
same,Potency,[15],inactive
same,Potency,[18],inactive
O=C(O)C1(c2ccc3c(c2)OC[C@H](Cc2ccc(-c4ccccc4)cc2)[C@H]3O)CCCC1,Potency,[20],34.7 µM (active)
same,Potency,[4],38.9 µM (active)
same,Potency,[6],inactive
same,Potency,[16],49 µM (active)
same,Potency,[8],inactive
same,Potency,[9],34.7 µM (active)
same,Potency,[10],inactive
same,Potency,[17],43.6 µM (active)
same,Potency,[19],19.5 µM (active)
same,Potency,[11],inactive
same,Potency,[18],inactive
CC1Sc2c(C(=O)O)c(=O)c3cc(F)c(N4CCNCC4)cc3n21 (configuration not stated),Potency,[1],inactive
same,Potency,[2],inactive
same,max response,[3],1.01%
same,Potency,[4],inactive
same,Potency,[5],inactive
same,Potency,[7],inactive
same,Potency,[16],inactive
same,Potency,[8],inactive
same,Potency,[9],inactive
same,Potency,[10],inactive
same,Potency,[17],inactive
same,Potency,[19],inactive
same,Potency,[11],inactive
same,Potency,[12],inactive
same,Potency,[13],inactive
same,Potency,[14],inactive
same,Potency,[15],inactive
same,Potency,[18],inactive
COC(=O)c1cncn1C(C)c1ccccc1 (configuration not stated),Potency,[1],inactive
same,Potency,[2],inactive
same,max response,[3],1.22%
same,Potency,[4],inactive
same,Potency,[5],inactive
same,Potency,[6],inactive
same,Potency,[7],inactive
same,Potency,[16],inactive
same,Potency,[8],inactive
same,Potency,[9],inactive
same,Potency,[10],inactive
same,Potency,[17],inactive
same,Potency,[19],inactive
same,Potency,[11],inactive
same,Potency,[12],inactive
same,Potency,[14],inactive
same,Potency,[18],inactive
COP(=S)(Oc1cc(Cl)c(Br)cc1Cl)c1ccccc1 (configuration not stated),Potency,[20],inactive
same,Potency,[4],inactive
same,Potency,[6],inactive
same,Potency,[8],inactive
same,Potency,[9],inactive
same,Potency,[19],inactive
same,Potency,[11],inactive
same,Potency,[14],inactive
CCOc1ccc(C(C)(C)COCc2cccc(Oc3ccccc3)c2)cc1,Potency,[1],inactive
same,Potency,[2],inactive
same,max response,[3],11.2%
same,Potency,[4],inactive
same,Potency,[5],inactive
same,Potency,[6],inactive
same,Potency,[7],inactive
same,Potency,[16],inactive
same,Potency,[8],inactive
same,Potency,[9],inactive
same,Potency,[10],inactive
same,Potency,[17],inactive
same,Potency,[19],inactive
same,Potency,[11],inactive
same,Potency,[12],inactive
same,Potency,[13],inactive
same,Potency,[14],inactive
CCCN(CC1CC1)c1c([N+](=O)[O-])cc(C(F)(F)F)cc1[N+](=O)[O-],Potency,[20],inactive
same,max response,[3],9.65%
same,Potency,[4],inactive
same,Potency,[5],inactive
same,Potency,[6],inactive
same,Potency,[7],inactive
same,Potency,[16],inactive
same,Potency,[8],inactive
same,Potency,[9],inactive
same,Potency,[10],inactive
same,Potency,[17],inactive
same,Potency,[11],inactive
same,Potency,[12],inactive
same,Potency,[14],inactive
same,Potency,[15],inactive
same,Potency,[18],inactive
O=C(NCc1cccnc1)Nc1ccc([N+](=O)[O-])cc1,Potency,[1],49 µM (active)
same,Potency,[2],inactive
same,Potency,[3],54.9 µM (active)
same,Potency,[4],inactive
same,Potency,[5],inactive
same,Potency,[7],inactive
same,Potency,[16],inactive
same,Potency,[8],inactive
same,Potency,[9],inactive
same,Potency,[10],inactive
same,Potency,[17],inactive
same,Potency,[19],inactive
same,Potency,[11],inactive
same,Potency,[12],49 µM (active)
same,Potency,[13],inactive
same,Potency,[14],inactive
same,Potency,[15],inactive
same,Potency,[18],inactive
OCCCBr,Potency,[1],inactive
same,Potency,[2],inactive
same,max response,[3],-0.927%
same,Potency,[4],inactive
same,Potency,[5],inactive
same,Potency,[6],inactive
same,Potency,[7],inactive
same,Potency,[16],inactive
same,Potency,[8],inactive
same,Potency,[9],inactive
same,Potency,[10],inactive
same,Potency,[17],inactive
same,Potency,[11],inactive
same,Potency,[12],inactive
same,Potency,[13],inactive
same,Potency,[15],inactive
O=[N+]([O-])c1cc(C(F)(F)F)cc([N+](=O)[O-])c1Cl,Potency,[20],inactive
same,Potency,[4],inactive
same,Potency,[5],inactive
same,Potency,[6],inactive
same,Potency,[7],inactive
same,Potency,[16],inactive
same,Potency,[8],inactive
same,Potency,[9],inactive
same,Potency,[10],inactive
same,Potency,[17],inactive
same,Potency,[19],inactive
same,Potency,[11],inactive
same,Potency,[14],inactive
same,Potency,[15],inactive
same,Potency,[18],inactive
